Common to all, as to assay: NCI-60 one-dose screen, 48 h (100 = growth as untreated, 0 = no growth, -100 = all killed)
Conditions in all cases: 10 µM unless noted

For test [1], the system named is K-562 leukemia.
Test [2] has as its system MALME-3M melanoma.
In test [3] the test system is MDA-MB-231 breast.
Test [4] concerns RXF 393 renal.
In test [5] the test system is SF-268 CNS.
For test [6], the system named is SF-295 CNS.
Test [7] has as its system SF-539 CNS.
Test [8] deals with UACC-257 melanoma.
In test [9] the test system is HCT-15 colon.
For test [10], the system named is HT29 colon.
Test [11] concerns SNB-75 CNS.
In test [12] the test system is SNB-19 CNS.
Test [13] has as its system U251 CNS.
Test [14] concerns PC-3 prostate.
The test system of test [15] is SK-MEL-5 melanoma.
Test [16] has as its system UACC-62 melanoma.
Test [17] has as its system SK-MEL-28 melanoma.
Test [18] has as its system SK-MEL-2 melanoma.
Test [19] relates to LOX IMVI melanoma.
The subject of test [20] is M14 melanoma.

The panel holds about 83,000 compounds, 20% with a hit somewhere; the sample as a whole holds those more often.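 Values shown are percent growth following 48 h exposure of cells in 96-well plates to a single concentration of compound; below 10 was considered active.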 A number with no mark means an inactive call. Activity calls are given as the source filed them.

Consider `CN1CCN(Cc2ccc(NC(=O)c3cncc(C#Cc4cnc5[nH]ncc5c4)c3)cc2C(F)(F)F)CC1`, for which the growth in test [1] is 3.87% (active); in test [2], -27.9% (active); in test [3], -23.8% (active); in test [4], -2.95% (active); in test [5], 37.7%; in [6] it was 35.4%. For the same compound, the growth in [7] was 13%; in test [8] it was 40.5%; in [9], 19.4%; in [10] it was 22.7%; in test [11] it was 64%; in test [12] it was 59.3%. Further, the growth in [13] was 31.3%; in test [14] it was 42.3%; in test [15] it was 43.4%; in [16], 1.56% (active); in [17] it was 1.4% (active); in test [18], -49.6% (active).

On to `CC(C)(C)Nc1nc2c(OCCc3ccccc3)cccn2c1-c1ccc(O)cc1`, for which the growth in test [1] is 17.4%; in test [2], 62.5%; in test [3], 79.6%; in test [4], 21.2%; in test [5], 91.3%; in [6], 36%. Moreover, the growth in test [7] was 72.9%; in test [8] it was 97.9%; in [9] it was 2.12% (active); in test [10] it was 14.8%; in test [11], 124%; in test [12], 68.3%. Moreover, the growth in test [13] was 53.1%; in test [14] it was 28.8%; in test [16] it was 70.4%; in test [19], 34.9%; in test [17], 66%; in test [18], 85.1%.

In the case of `COc1ccc(-n2c(SCC(=O)Nc3ccc(-c4nc5ccccc5[nH]4)cc3)nc3ccccc3c2=O)cc1`, the growth is 5.98% (active) in [1]; -57.3% (active) in test [2]; 29% in [3]; -39.1% (active) in [4]; 42.6% in test [5]; 16.2% in test [6]. The growth in [7] is -77.3% (active); in test [8], 45.3%; in [9], -11% (active); in [10], -5.71% (active); in test [11], 62.8%; in test [12], 20.9%. For the same compound, the growth is -83.4% (active) in test [13]; 6.41% (active) in test [14]; -7.57% (active) in test [15]; -18.3% (active) in [16]; -64% (active) in test [17]; 97.7% in [18].

For the compound `COc1cc(-c2nc3ccc(-c4nnc(SCC(=O)Nc5ccc(C(=O)/C=C/c6ccc(Cl)cc6)cc5)o4)cc3[nH]2)cc(OC)c1OC`, the growth was 83.8% in [1]; 101% in [2]; 91.6% in test [3]; 112% in test [4]; 99.2% in [5]; 97.7% in test [6]. Further, the growth in test [7] was 74.7%; in [8] it was 112%; in [9] it was 86.9%; in test [10], 102%; in [11] it was 85.3%; in test [12], 93.4%. The growth in [14] was 95.1%; in test [15] it was 91.4%; in test [16], 84%; in test [19] it was -31.6% (active); in [17], 102%; in test [18] it was 100%.

With `CN(C)CCCOc1c2ccc(Cl)cc2nc2c1oc1ccc(Cl)cc12`, the growth was -39.8% (active) in test [1]; 0.745% (active) in [2]; -48.3% (active) in [3]; -86.6% (active) in test [4]; 25.9% in [5]; 11.9% in test [6]. In addition, the growth in test [7] is 16.5%; in test [8], 41.3%; in [9], -80.5% (active); in [10], -77.6% (active); in test [11] it was 18.3%; in test [12], 24.5%. In addition, the growth is -66% (active) in [13]; 23.2% in test [14]; -19.3% (active) in [15]; -68.1% (active) in [16]; -77.2% (active) in test [19]; 4.58% (active) in [17]. Besides, the growth in test [18] is 58.5%.

`NC(=O)c1c(NC(=O)c2ccc(C3CCCCC3)cc2)sc2c1CCC(=O)C2`: the growth was 3.87% (active) in [1]; 13.2% in [2]; 15.6% in test [3]; -2.51% (active) in test [4]; 33.1% in test [5]; 18.9% in [6]. The growth in test [7] was 14.9%; in [8] it was 12.2%; in test [9] it was 4.53% (active); in test [10] it was 2.41% (active); in test [11], 43.2%; in [12], 25.5%. Also, the growth in test [13] is 10.7%; in test [14], 16.1%; in test [16], 26.4%; in [17], 31.7%; in test [18] it was 25.7%.

In the case of `COc1cccc(COc2ccc(/C=C3/C(=O)Nc4cc(Cl)ccc43)cc2)c1`, the growth in test [2] was 96.7%; in [3], 78.2%; in test [4], 88.7%; in test [5], 99.5%; in test [6], 103%; in test [7], 93%. The growth was 104% in test [8]; 104% in test [20]; 99.6% in [9]; 93.8% in test [10]; 84.2% in [11]; 97.5% in test [12]. In addition, the growth is 98.9% in [13]; 84.5% in test [14]; 93% in test [15]; 86.7% in [16]; 97.9% in test [19]; 102% in [17]. Moreover, the growth in test [18] was 107%.

`COC(=O)C1CCCN(S(=O)(=O)/N=C2\NC(=O)NC2=C(Cl)Cl)C1` (centres undefined): the growth is 10.9% in test [1]; 104% in test [2]; 102% in test [3]; 121% in test [4]; 106% in test [5]; 104% in test [6]. Moreover, the growth is 105% in [7]; 106% in test [8]; 80.7% in [9]; 116% in test [10]; 125% in test [11]; 94.6% in [12]. In addition, the growth in test [13] was 95.3%; in [14], 101%; in [16] it was 94%; in test [17] it was 105%; in [18], 106%.

These data come from PubChem BioAssay (NCI).
